According to PubChem BioAssay (NCATS):
Inconclusive results are not listed. Values without a mark were called inactive. Active and inactive are the calls of the source. Calls come from the whole dose curve; as a rule, active = well fitted inhibition curve with a large enough effect; inconclusive = small, poorly fitted or top-dose-only effect; inactive = flat fitted curve, though single readings scatter.

How the values were obtained:
[1] = qHTS profiling for inhibitors of Plasmodium falciparum proliferation (AID 504749);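 for activity, negative = inhibition: 0% = DMSO vehicle and full inhibition = artemisinin control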; for all read-outs here: nearly all actives have a fitted effect of over 60% in size; conditions: P. falciparum in erythrocytes, SYBR Green DNA, 72 h; for activity, negative = inhibition: at 28.7 µM (top of the series)
How it was run: (§1)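 Readout was DNA-dye fluorescence from lysed cultures, ex 485/em 535 nm. Parasitized red cells had grown 72 h with compound; data scaled between 0.29 uM artemisinin and DMSO wells and corrected using vehicle-only plates.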

[2] = tested on: 3D7; experiment: as above; conditions: P. falciparum in erythrocytes, SYBR Green DNA, 72 h; series mostly up to 28.7 µM
How it was run: as §1

[3] = tested on: 7G8; experiment: as above; conditions: P. falciparum in erythrocytes, SYBR Green DNA, 72 h; series mostly up to 28.7 µM
How it was run: as §1

[4] = tested on: AA1029; experiment: as above; conditions: P. falciparum in erythrocytes, SYBR Green DNA, 72 h; series mostly up to 28.7 µM
How it was run: as §1
Potency is the fitted concentration of half-maximal effect.

Row | Structure (SMILES) | activity, negative = inhibition ([1]; parasite line A) [%] | activity, negative = inhibition ([1]; parasite line B) [%] | Potency [2] | Potency [3] | Potency [4] | Potency ([1]; parasite line A) | Potency ([1]; parasite line B)
1 | CC(C)(Oc1ccc(Cl)cc1)C(=O)O | 5.47 | 14.8 | inactive | inactive | inactive |  | 
2 | CCCCCCCCCCCCCCCC[N+](C)(C)CC |  |  | 3.55 µM (active) | 3.55 µM (active) | 4.47 µM (active) | 3.98 µM (active) | 5.01 µM (active)
3 | CCOC(=O)COc1ccc2c(C)c(CCN(CC)CC)c(=O)oc2c1Cl |  | -29.4 | inactive | inactive | inactive | 3.55 µM (active) | 
4 | CCOc1ccc2nc3cc(N)ccc3c(N)c2c1 |  |  | 11.2 µM (active) | 1.78 µM (active) | 7.94 µM (active) | 7.94 µM (active) | 5.01 µM (active)
5 | COc1cc2c(cc1OC)C(C(C(=O)N(CCc1ccc(OC)c(OC)c1OC)CCc1ccc(OC)c(OC)c1OC)c1ccccc1)=NCC2 (stereo not given) | 14.8 | -1.99 | 4.47 µM (active) | 0.316 µM (active) | 2.51 µM (active) |  | 
6 | CN=C(NC#N)NCCSCc1csc(N=C(N)N)n1 | 2.51 | -0.371 | inactive | inactive | inactive |  | 
7 | O=S1(=O)c2cccc3cccc(c23)N1CCCN1CCN(c2ccc(F)cc2)CC1 | 7.63 | -0.586 | inactive | 12.6 µM (active) | inactive |  | 
8 | N[C@H](CO)C(=O)O | -0.225 | -23.4 | inactive | inactive | inactive |  | 
9 | CCCn1c(=O)[nH]c(=O)c2[nH]cnc21 | -4.05 | 5.13 | inactive | inactive | inactive |  | 
